# Inconclusive results are not listed. Entries that show only a call come without a potency. Active and inactive are the calls of the source. Unless noted, calls come from the whole dose curve; as a rule, active = well fitted curve in the direction sought with a large enough effect; inconclusive = small, poorly fitted or top-dose-only effect, or another doubt; inactive = no such curve, though single readings can be large; an effect the other way counts as inactive or inconclusive.
# What was measured:
# [1] = target: Calcium and integrin-binding protein 1 (Homo sapiens) (UniProt Q99828); experiment: Primary qHTS for Identification of Calcium Integrin Binding Protein 1 (CIB1) Competitor (AID 1508620);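 note: GST tagged CIB1 binding a fluorescein labelled alphaIIb integrin peptide tracer; top concentration of the series differs between compounds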
# Calcium and integrin-binding protein 1 (Homo sapiens), sequence (Q99828 whole entry, looked up): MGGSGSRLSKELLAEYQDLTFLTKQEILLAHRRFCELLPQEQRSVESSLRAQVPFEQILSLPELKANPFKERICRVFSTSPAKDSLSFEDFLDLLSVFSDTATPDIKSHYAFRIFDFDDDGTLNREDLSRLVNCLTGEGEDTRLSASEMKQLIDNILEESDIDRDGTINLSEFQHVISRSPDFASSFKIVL
# Procedure, shortened: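 CIB1-GST (1 uM final) and compound incubated 15 min at room temperature before adding FITC-alphaIIb peptide tracer (100 nM final). Competition for binding read by fluorescence polarization (ex 480, em 540) after another 15 min at room temperature.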
# [2] = target: Cytochrome P450 2D6 (Homo sapiens) (UniProt P10635); experiment: Cytochrome P450 family 2 subfamily D member 6 (CYP2D6) small molecule antagonists: luciferase biochemical (cell-free) qHTS assay (AID 1645840; active = well fitted curve in the direction sought with a large enough effect in the repeat runs; an effect the other way counts as inactive or inconclusive; note: nearly all actives have a fitted effect of over 55% in size; note: potency is the fitted concentration of half-maximal effect)
# Cytochrome P450 2D6 (Homo sapiens), sequence (P10635 whole entry, looked up): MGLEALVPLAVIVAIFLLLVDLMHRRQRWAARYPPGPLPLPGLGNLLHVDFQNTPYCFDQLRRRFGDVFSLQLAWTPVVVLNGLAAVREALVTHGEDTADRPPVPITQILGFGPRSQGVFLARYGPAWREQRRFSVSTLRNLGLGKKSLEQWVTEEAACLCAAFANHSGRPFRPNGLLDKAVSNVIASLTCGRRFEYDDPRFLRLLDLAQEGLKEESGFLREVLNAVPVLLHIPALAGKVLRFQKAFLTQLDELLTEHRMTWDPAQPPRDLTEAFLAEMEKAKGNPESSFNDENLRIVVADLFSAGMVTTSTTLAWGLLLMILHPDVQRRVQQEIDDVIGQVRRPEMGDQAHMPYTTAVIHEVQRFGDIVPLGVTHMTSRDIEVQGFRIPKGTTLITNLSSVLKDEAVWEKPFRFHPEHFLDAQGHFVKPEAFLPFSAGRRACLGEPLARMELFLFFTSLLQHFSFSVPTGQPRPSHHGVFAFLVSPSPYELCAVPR
# Procedure, shortened: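 P450-Glo luminescent screen: recombinant CYP2D6 enzyme–proluciferin substrate mix preincubated with compound 10 min at room temperature, then NADPH regeneration added for 1 h at room temperature. Detection reagent added for 20 min; luciferin light read as relative luminescence units.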
# [3] = target: Cytochrome P450 2C9 (Homo sapiens) (UniProt P11712); experiment: Cytochrome P450 family 2 subfamily C member 9 (CYP2C9) small molecule antagonists: luciferase biochemical (cell-free) qHTS assay (AID 1645842; active = well fitted curve in the direction sought with a large enough effect in the repeat runs; an effect the other way counts as inactive or inconclusive; note: nearly all actives have a fitted effect of over 55% in size; note: potency is the fitted concentration of half-maximal effect)
# Cytochrome P450 2C9 (Homo sapiens), sequence (P11712 whole entry, looked up): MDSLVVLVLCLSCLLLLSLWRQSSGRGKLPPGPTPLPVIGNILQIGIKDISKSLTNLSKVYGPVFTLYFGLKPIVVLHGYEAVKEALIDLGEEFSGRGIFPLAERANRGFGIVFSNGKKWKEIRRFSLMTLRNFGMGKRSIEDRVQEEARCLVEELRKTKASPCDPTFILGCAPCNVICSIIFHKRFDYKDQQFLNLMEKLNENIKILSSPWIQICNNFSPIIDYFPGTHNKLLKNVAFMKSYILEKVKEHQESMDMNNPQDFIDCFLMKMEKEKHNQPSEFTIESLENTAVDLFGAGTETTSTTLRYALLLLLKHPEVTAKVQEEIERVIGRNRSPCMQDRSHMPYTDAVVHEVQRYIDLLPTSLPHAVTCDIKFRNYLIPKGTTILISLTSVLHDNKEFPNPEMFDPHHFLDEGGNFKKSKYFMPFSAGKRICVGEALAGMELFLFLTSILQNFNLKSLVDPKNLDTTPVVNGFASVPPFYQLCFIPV
# Procedure, shortened: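 Luminescence, after 20 min with luciferin detection reagent, reflected CYP2C9 turnover during a 1 h NADPH-driven reaction at 37C. Enzyme-substrate mix contained 0.4% bovine serum albumin and was preincubated with compound 10 min at room temperature.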
# [4] = Primary qHTS for inhibitors of nuclear receptor binding SET domain protein 2 (NSD2) in an isogenic RCH-ACV NSD2 p.E1099K mutant (9B) (AID 1645876); note: nearly all actives have a fitted effect of over 70% in size
# [5] = Primary qHTS for inhibitors of nuclear receptor binding SET domain protein 2 (NSD2) in an RCH-ACV wild type WT cells (2C) (AID 1645877); note: nearly all actives have a fitted effect of over 70% in size; note: potency is the fitted concentration of half-maximal effect
# [6] = target: Catechol O-methyltransferase (Homo sapiens) (UniProt P21964); experiment: Confirmatory Screen for Target Class Profiling of Small Molecule Inhibitors of Methyltransferases (AID 1745852; calls by dose curve); settings: MTase-Glo luminescence, SAH detection, recombinant enzyme; measured here: COMT max response; stronger effect = lower value
# Catechol O-methyltransferase (Homo sapiens), sequence (P21964 whole entry, looked up): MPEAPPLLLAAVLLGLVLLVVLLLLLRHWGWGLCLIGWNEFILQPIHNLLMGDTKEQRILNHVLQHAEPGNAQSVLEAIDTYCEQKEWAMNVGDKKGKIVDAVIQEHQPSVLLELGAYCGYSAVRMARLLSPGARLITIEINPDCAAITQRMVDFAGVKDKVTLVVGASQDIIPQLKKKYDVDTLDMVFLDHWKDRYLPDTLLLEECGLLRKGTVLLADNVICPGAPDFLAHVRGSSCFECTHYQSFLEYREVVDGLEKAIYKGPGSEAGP
# [7] = target: Guanidinoacetate N-methyltransferase (Homo sapiens) (UniProt Q14353); experiment: as above; settings: MTase-Glo luminescence, SAH detection, recombinant enzyme; activity change, negative = inhibition: at 57.3 µM (top of the series) unless noted
# [8] = target: Nicotinamide N-methyltransferase (Homo sapiens) (UniProt P40261); experiment: as above; settings: MTase-Glo luminescence, SAH detection, recombinant enzyme; measured here: NNMT max response; stronger effect = lower value
# Nicotinamide N-methyltransferase (Homo sapiens), sequence (P40261 whole entry, looked up): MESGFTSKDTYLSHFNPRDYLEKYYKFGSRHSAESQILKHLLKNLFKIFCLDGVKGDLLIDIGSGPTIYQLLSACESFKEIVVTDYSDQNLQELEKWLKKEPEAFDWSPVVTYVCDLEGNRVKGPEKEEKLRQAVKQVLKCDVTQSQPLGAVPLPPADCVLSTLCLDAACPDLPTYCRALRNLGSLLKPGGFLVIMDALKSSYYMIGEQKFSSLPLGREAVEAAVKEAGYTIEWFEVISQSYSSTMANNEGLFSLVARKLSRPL
# [9] = target: Phenylethanolamine N-methyltransferase (Homo sapiens) (UniProt P11086); experiment: as above; settings: MTase-Glo luminescence, SAH detection, recombinant enzyme; measured here: PNMT max response; stronger effect = lower value
# Phenylethanolamine N-methyltransferase (Homo sapiens), sequence (P11086 whole entry, looked up): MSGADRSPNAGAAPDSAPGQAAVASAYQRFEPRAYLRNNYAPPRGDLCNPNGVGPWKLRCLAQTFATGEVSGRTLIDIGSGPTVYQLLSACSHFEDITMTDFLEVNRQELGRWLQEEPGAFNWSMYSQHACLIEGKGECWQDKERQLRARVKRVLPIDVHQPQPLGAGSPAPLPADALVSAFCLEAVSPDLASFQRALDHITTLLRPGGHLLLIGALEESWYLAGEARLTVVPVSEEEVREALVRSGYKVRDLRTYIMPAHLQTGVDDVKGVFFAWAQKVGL
SMILES,Potency [1],Potency [2],Potency [3],Potency [4],Potency [5],activity [6] [%],"activity change, negative = inhibition [7] [%]",activity [8] [%],activity [9] [%]
Cc1ccc(Cl)cc1N(CC(=O)Nc1c(F)cccc1F)S(C)(=O)=O,inactive,inactive,1.2 µM (active),inactive,inactive,,,,
CNC(C)C(=O)NC(C(=O)N1CCCC1C(=O)Nc1cccc2ncccc12)C(C)C (configuration not stated),inactive,inactive,inactive,inactive,inactive,,,,
CC1(C)[C@H]2C[C@H](C/C=C\CCCC(=O)O)[C@@H](NC(=O)c3csc4ccc(O)cc34)[C@@H]1C2,inactive,inactive,1.34 µM (active),inactive,inactive,,,,
COc1ccccc1CN[C@H]1CCCN[C@H]1c1ccccc1,inactive,1.07 µM (active),inactive,inactive,,0.295,7.32,-6.63,-0.84
N#Cc1cccc(-c2nc(-c3cccnc3)no2)c1,inactive,2.62 µM (active),4.65 µM (active),inactive,inactive,,,,
CCOC(=O)C1=C(N)Oc2ccc(Cl)cc2C1C(C#N)C(=O)OCC (configuration not stated),inactive,16.9 µM (active),10.7 µM (active),inactive,inactive,,,,
COc1cnc(-c2ccc(Cn3c(CC(C)(C)C(=O)O)c(SC(C)(C)C)c4cc(OC[C@@H]5Cc6ccccc6N5C(C)=O)ccc43)cc2)nc1,inactive,inactive,12 µM (active),,,-6.21,-3.63,-11.1,-8.45
CN(C)c1ccc(C2O[C@@H](c3ccccc3)C[C@H](c3ccccc3)O2)cc1 (some centres not stated),inactive,inactive,15.1 µM (active),inactive,inactive,,,,
O=C(c1ccc(Cl)c([N+](=O)[O-])c1)N1CCN(c2ccccc2F)CC1,inactive,inactive,2.68 µM (active),,16.3 µM (active),,,,
O=C(Nc1ccccc1)Nc1ccc(-c2ccc(C(=O)C3CCCC3C(=O)O)cc2)cc1 (configuration not stated),inactive,inactive,16.9 µM (active),inactive,inactive,,,,
Cc1nc2ccccc2c(-c2ccc3c4c(ccnc24)CCO3)c1[C@H](OC(C)(C)C)C(=O)O,inactive,inactive,inactive,inactive,inactive,,,,
Cc1occc1C(=O)n1ccnc1,inactive,inactive,,inactive,,,,,
COc1ccc(CC(=O)NCc2ccccc2-c2ccccc2C(=O)NCCc2cccnc2)cc1,inactive,10.7 µM (active),2.68 µM (active),inactive,inactive,,,,
